Laboratory results published in ChEMBL document CHEMBL1157539, “Thousands of chemical starting points for antimalarial lead identification” (Nature, 2010).

How the values were obtained:
Format in all cases: functional
Plasmodium falciparum [1] = test: GSK_TCMDC: Inhibition of Plasmodium falciparum 3D7 in whole red blood cells, using parasite LDH activity as an index of growth. Test compounds present at 2uM
Plasmodium falciparum [2] = test: GSK_TCMDC: Inhibition of Plasmodium falciparum Dd2 in whole red blood cells, using parasite LDH activity as an index of growth. Test compounds present at 2uM
HepG2 = test: GSK_TCMDC: Percent inhibition of human HepG2 cell line. Test compounds present at 10uM.

Row | Compound | Inhibition (Plasmodium falciparum [1]) [%] | Inhibition (Plasmodium falciparum [2]) [%] | Inhibition (HepG2) [%]
1 | Cc1cc(CNCCCCCCNCc2ccc(Cl)cc2)ccc1O | 96 | 0 | 23
2 | O=C(NC1CCCC1)c1ccc(N2CCC(NCc3cccc(C(F)(F)F)c3)CC2)cc1 | 87 | 75 | 11
3 | CCN(CC)C(=O)C1CCN(C(C(=O)N2CCN(CC(=O)N3CCCC3)CC2)c2cc3ccccc3o2)CC1 (stereo not drawn) | 98 | 4 | 0
4 | CN1CCCN(Cc2cccc(-c3ccc(NS(=O)(=O)c4cccc5cccnc45)cc3)c2)CC1.O=C(O)C(F)(F)F | 100 | 87 | 44
5 | CC(=O)N/N=C/[C@H](CCc1ccccc1)NC(=O)[C@H](CC(C)C)NC(=O)c1ccc(OCCN2CCOCC2)cc1 | 96 | 87 | 4
6 | COc1cccc(Nc2nc(Nc3cccc(C#N)c3)cc(-c3ccncc3)n2)c1 | 100 | 46 | 28
7 | Cc1cccc2[nH]c(-c3cc(-c4cccc(Cl)c4)cnc3N)nc12.O=C(O)C(F)(F)F | 100 | 99 | 32
8 | N=C(N)CCN(Cc1ccccc1)c1ccc(Cl)cc1 | 98 | 98 | 1
9 | Cc1[nH]c(C)c(-c2ccc(-c3ccc(OC(F)(F)F)cc3)cc2)c(=O)c1Cl | 98 | 97 | 24
10 | CCOC(=O)c1ccc(NC(=O)NC2CCN(CCCCCNC(=O)/C=C/c3ccc(Cl)c(Cl)c3)C2)cc1 (stereo not drawn) | 98 | 0 | 23
11 | COc1ccccc1CN1CCC(NC(=O)c2ccc(-c3cccc(C(F)(F)F)c3)s2)CC1.O=C(O)C(F)(F)F | 85 | 12 | 83
